Experimental data reported in the supplement of paper PMC6555819.

Tests used:
Assay in all cases: PBM binding z-score (relative to random genomic background probes); higher = stronger binding; sequences stand for … in GC…GCGATTGACAGCGTAGAATGAAGG
[1] = tested on: PPARg:RXRa DBDmut IVT, anti-RXR (DBD mutation: RXRa K156A/R161A, NR concentration 270 nM, RXRa partner concentration 90 nM)
Procedure, shortened: (§1)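 Ligand-free nuclear receptor dimers were bound for 1 h to custom Agilent 4×180K protein-binding microarrays. Detection used antibodies against each partner (one per run). Binding z-scores rest on regression-normalized fluorescence, with random background probes as the reference.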

[2] = tested on: PPARg:RXRa IVT, anti-PPARg (NR concentration 270 nM, RXRa partner concentration 90 nM)
Procedure, shortened: as §1

[3] = tested on: PPARg DBDmut:RXRa IVT, anti-PPARg (DBD mutation: PPARg1 K132A/R137A, NR concentration 270 nM, RXRa partner concentration 90 nM)
Procedure, shortened: as §1

[4] = tested on: PPARg DBDmut IVT, anti-PPARg (DBD mutation: PPARg1 K132A/R137A, NR concentration 270 nM)
Procedure, shortened: as §1

[5] = tested on: PPARg homodimer (NR concentration 180 nM)
Procedure, shortened: as §1

[6] = tested on: PXR:RXRa (NR concentration 270 nM, RXRa partner concentration 90 nM)
Procedure, shortened: as §1

[7] = tested on: PXR homodimer (NR concentration 270 nM)
Procedure, shortened: as §1

[8] = tested on: RARa:RXR (NR concentration 270 nM, RXRa partner concentration 90 nM)
Procedure, shortened: as §1

[9] = tested on: RARa homodimer (NR concentration 270 nM)
Procedure, shortened: as §1

[10] = tested on: RARb:RXRa (NR concentration 270 nM, RXRa partner concentration 90 nM)
Procedure, shortened: as §1

[11] = tested on: RARb homodimer (NR concentration 270 nM)
Procedure, shortened: as §1

[12] = tested on: RARg:RXRa (NR concentration 270 nM, RXRa partner concentration 90 nM)
Procedure, shortened: as §1

[13] = tested on: RARg homodimer (NR concentration 270 nM)
Procedure, shortened: as §1

[14] = tested on: RXRa DBDmut IVT, anti-RXR (DBD mutation: RXRa K156A/R161A, NR concentration 90 nM)
Procedure, shortened: as §1

[15] = tested on: RXRa homodimer (NR concentration 180 nM)
Procedure, shortened: as §1

[16] = tested on: THRa:RXRa (NR concentration 90 nM, RXRa partner concentration 90 nM)
Procedure, shortened: as §1

[17] = tested on: THRa homodimer (NR concentration 90 nM)
Procedure, shortened: as §1

[18] = tested on: VDR:RXRa (NR concentration 270 nM, RXRa partner concentration 90 nM)
Procedure, shortened: as §1

[19] = tested on: VDR homodimer (NR concentration 270 nM)
Procedure, shortened: as §1

| Sequence | PBM binding z-score [1] | PBM binding z-score [2] | PBM binding z-score [3] | PBM binding z-score [4] | PBM binding z-score [5] | PBM binding z-score [6] | PBM binding z-score [7] | PBM binding z-score [8] | PBM binding z-score [9] | PBM binding z-score [10] | PBM binding z-score [11] | PBM binding z-score [12] | PBM binding z-score [13] | PBM binding z-score [14] | PBM binding z-score [15] | PBM binding z-score [16] | PBM binding z-score [17] | PBM binding z-score [18] | PBM binding z-score [19] |
| --- | --- | --- | --- | --- | --- | --- | --- | --- | --- | --- | --- | --- | --- | --- | --- | --- | --- | --- | --- |
| ATCTCTAGGTAAAACTCAGTTCAGTGAAGAACGC | 2.63 | 1.95 | 0.847 | 0.779 | 1.22 | 1.7 | 1.99 | 0.609 | 1.49 | 0.514 | 0.751 | 0.623 | 0.586 | 0.726 | 0.153 | 1.18 | 0.901 | 1.5 | 2.13 |
| AGATGTAGGTTAGCTGGGGTCATTCAGACTAGGC | 5.87 | 5.76 | 1.86 | 0.481 | 2.31 | 6.19 | 3.97 | 5.41 | 0.958 | 3 | 3.53 | 3.96 | 2.72 | 1.78 | 5.24 | 5.05 | 3.03 | 5.98 | 4.8 |
| TAGTCTAGGTCATTGGGCCAGTATAGTACGCATC | 5.99 | 6.49 | 2.81 | 2.94 | 3.92 | 1.95 | 0.361 | 2.72 | 1.24 | 3.81 | 3.08 | 3.92 | 4.79 | 1.95 | 3.26 | 3.32 | 1.55 | 2.5 | 1.87 |
| TCATGTAGATCAATAGAGGTTAAGAAAGTGCGCT | 2.25 | 0.891 | 0.493 | 0.436 | 0.475 | 3.08 | 0.426 | 1.85 | 0.825 | 1.02 | 1.44 | 0.871 | 0.576 | 1.27 | 1.28 | 2.31 | -0.192 | 1.93 | 0.637 |
| TCTTGTAGATCAACAGGAGGTTAAGAGAGATCGA | 1.53 | 0.53 | 0.135 | -0.105 | -0.206 | 0.838 | -0.445 | 0.613 | -0.275 | 0.493 | 0.58 | 1.1 | 0.453 | 0.0129 | 0.887 | 1.01 | -0.746 | 0.733 | -0.539 |
| GCTAGCAGGCCATTTGGGTCACTCTATGACGGGC | 2.04 | 2.04 | -0.319 | -0.713 | -0.345 | 0.138 | -0.0419 | 0.546 | -0.641 | 1.27 | 1.56 | 0.776 | 0.994 | -0.157 | 0.463 | 1.4 | 0.526 | 0.648 | 0.578 |
| ATATGTTGGTTACATCCGGGTCATTCAGGCTATG | 1.41 | 2.24 | 1.25 | 1.54 | 1.46 | 2.51 | 1.42 | 2.55 | 1.23 | 1.62 | 2.54 | 1.79 | 1.29 | 0.674 | 2.18 | 3.16 | 2.45 | 3.42 | 2.26 |
